Assay results reported in PubChem BioAssay AID1224864 (Chung Lab, Department of Pediatrics, Emory University, 2016).
Out of some 2,000 compounds screened, about 20 (1%) were called active. The sample holds actives, similar compounds and a random draw of the others, so the mix is not that of the screen. How the calls were made is not given here.

molecular target: Cystic fibrosis transmembrane conductance regulator (Homo sapiens) (UniProt P13569); test: F508del-CFTR plasma membrane relocalization enhancers – imaging, HeLa, high-content microscopy, immunofluorescence, primary screen (AID 1224864); settings: PM immunofluorescence imaging, 24 h, at 10 µM, stronger effect = higher value, relative to vehicle wells set at 100; total CFTR intensity: measured here: total cellular F508del-CFTR signal;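 further: HeLa cells stably expressing F508del-CFTR stained with 3G11 antibody against NBD1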;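 on plasma membrane CFTR intensity: mean immunofluorescence in a thin cell-margin band taken as plasma membrane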
Sequence (P13569 whole entry, looked up, stated change not applied): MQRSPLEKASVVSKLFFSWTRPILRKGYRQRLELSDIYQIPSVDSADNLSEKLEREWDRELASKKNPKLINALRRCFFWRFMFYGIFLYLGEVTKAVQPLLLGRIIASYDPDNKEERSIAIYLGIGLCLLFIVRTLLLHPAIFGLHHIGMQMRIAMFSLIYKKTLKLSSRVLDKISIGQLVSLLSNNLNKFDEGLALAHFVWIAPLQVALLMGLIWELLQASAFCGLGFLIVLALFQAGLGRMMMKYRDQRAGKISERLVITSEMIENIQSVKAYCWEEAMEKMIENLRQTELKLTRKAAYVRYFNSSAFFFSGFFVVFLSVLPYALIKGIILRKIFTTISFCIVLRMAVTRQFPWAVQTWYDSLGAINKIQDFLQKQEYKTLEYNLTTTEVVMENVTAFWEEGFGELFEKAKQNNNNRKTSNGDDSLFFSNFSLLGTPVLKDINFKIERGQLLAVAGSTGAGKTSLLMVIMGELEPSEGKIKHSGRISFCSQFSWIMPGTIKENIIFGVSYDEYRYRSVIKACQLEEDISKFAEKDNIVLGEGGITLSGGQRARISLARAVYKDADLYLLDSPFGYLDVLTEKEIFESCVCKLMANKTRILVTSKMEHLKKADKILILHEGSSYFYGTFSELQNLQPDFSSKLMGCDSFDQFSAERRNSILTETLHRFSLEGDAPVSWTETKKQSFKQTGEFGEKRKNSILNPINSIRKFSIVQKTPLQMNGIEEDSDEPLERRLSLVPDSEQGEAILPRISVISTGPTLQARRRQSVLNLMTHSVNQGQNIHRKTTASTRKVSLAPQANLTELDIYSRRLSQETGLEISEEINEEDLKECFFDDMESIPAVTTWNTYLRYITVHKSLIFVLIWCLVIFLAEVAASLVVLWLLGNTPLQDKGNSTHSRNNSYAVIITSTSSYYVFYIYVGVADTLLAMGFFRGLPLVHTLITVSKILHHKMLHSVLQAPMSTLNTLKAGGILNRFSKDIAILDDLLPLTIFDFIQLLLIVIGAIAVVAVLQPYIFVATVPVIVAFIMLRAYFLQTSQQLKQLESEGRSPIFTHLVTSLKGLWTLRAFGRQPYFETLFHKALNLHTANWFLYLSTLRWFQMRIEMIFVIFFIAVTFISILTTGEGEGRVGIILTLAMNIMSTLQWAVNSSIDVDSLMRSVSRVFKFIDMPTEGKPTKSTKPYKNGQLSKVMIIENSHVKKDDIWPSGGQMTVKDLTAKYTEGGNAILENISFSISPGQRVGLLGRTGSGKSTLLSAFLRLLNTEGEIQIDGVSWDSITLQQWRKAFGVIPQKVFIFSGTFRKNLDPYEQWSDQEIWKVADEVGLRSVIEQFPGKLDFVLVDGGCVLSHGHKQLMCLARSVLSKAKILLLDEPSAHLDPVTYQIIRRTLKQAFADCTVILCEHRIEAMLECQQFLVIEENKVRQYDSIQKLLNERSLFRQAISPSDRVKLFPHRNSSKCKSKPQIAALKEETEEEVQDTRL

Row | Structure (SMILES) | plasma membrane CFTR intensity | total CFTR intensity
1 | COc1ccc(S(=O)(=O)NC(Cc2cnc[nH]2)C(=O)O)cc1 (stereo not drawn) | 75% (inactive) | 82%
2 | O=C(Oc1ccc2c3c(c(=O)oc2c1)CCCC3)c1ccco1 | 89% (inactive) | 85%
3 | Cc1ccc(CN2CCN(CCCc3ccccc3)CC2CCO)cc1 (stereo not drawn) | 82% (inactive) | 85%
4 | COc1ccccc1Oc1c(C)oc2c(CN3CCN(CCO)CC3)c(O)ccc2c1=O | 90% (inactive) | 89%
5 | CCOCc1cc(C)[nH]c(=O)c1C#N | 80% (inactive) | 83%
6 | N#C/C(=C\c1ccc(O)c(O)c1)C(=O)NCCCc1ccccc1 | 78% (inactive) | 83%
7 | Cn1c2[n+](c3ccc(Cl)cc3c1=O)Cc1ccccc1-2 | 78% (inactive) | 85%
8 | CO[C@H]1C=CO[C@@]2(C)Oc3c(C)c(O)c4c(O)c(c(/C=N/N5CCN(C)CC5)c(O)c4c3C2=O)NC(=O)C(C)=CC=C[C@H](C)[C@H](O)[C@@H](C)[C@@H](O)[C@@H](C)[C@H](OC(C)=O)[C@@H]1C | 113% (active) | 137%
9 | COc1ccc2[nH]c3c(c2c1)CCNC3C1CC=C(C)CC1 (stereo not drawn) | 99% (inactive) | 117%
10 | C=C(C)COc1ccc(-c2nc(N)ncc2-c2ccc(OC)cc2)c(O)c1 | 82% (inactive) | 81%
11 | CNC[C@H](O)c1cccc(O)c1 | 92% (inactive) | 96%
12 | COc1cccc(CC2CC(=O)N(c3ccc4c(C)cc(=O)oc4c3)C2=O)c1 (stereo not drawn) | 77% (inactive) | 83%
13 | CC(C)CC(=O)N(Cc1ccc(F)cc1)C1CCS(=O)(=O)C1 (stereo not drawn) | 96% (inactive) | 98%
14 | O=C(Nc1cccc(-c2nc3ncccc3o2)c1)c1ccccc1 | 68% (inactive) | 72%
15 | C#C[C@]1(O)CC[C@H]2[C@@H]3CCc4cc(O)ccc4[C@H]3CC[C@@]21C | 113% (inactive) | 106%
16 | CC(C)(C)c1csc(N/N=C/c2cccnc2)n1 | 93% (inactive) | 92%
17 | N#C/C(=C/c1ccccc1)C(=O)NCc1ccccc1 | 124% (active) | 125%
18 | CC(C)OC(=O)CC1C(=O)NCCN1C(=S)NC(=O)c1ccccc1Cl (stereo not drawn) | 79% (inactive) | 80%
19 | COC1CCN(C(=O)c2ccc(OC3CCN(Cc4ccccn4)CC3)cc2)CC1 | 81% (inactive) | 75%
20 | CC(C)CN(C)Cc1c(C(=O)N2CCc3ccccc3C2)nc2ccc(Cl)cn12 | 77% (inactive) | 81%
21 | Cc1coc2c1c(C)cc1oc(=O)c(Cc3ccccc3)c(C)c12 | 91% (inactive) | 91%
22 | O=C(NNC(=O)c1cccs1)c1ccco1 | 93% (inactive) | 90%

Row | Structure (SMILES) | plasma membrane CFTR intensity | total CFTR intensity
23 | CC(NCCc1ccc(O)cc1)C(O)c1ccc(O)cc1 (stereo not drawn) | 101% (inactive) | 96%
24 | O=C(/C=C/c1ccccc1)NCC1(c2ccccc2)CCOCC1 | 87% (inactive) | 84%
25 | Cc1cccc2c(C(=O)O)cc(-c3cccnc3)nc12 | 94% (inactive) | 93%
26 | COC(=O)CN1CC(=O)N(c2ccccc2)C1=S | 83% (inactive) | 81%
27 | CC(COc1ccccc1)N(CCCl)Cc1ccccc1 (stereo not drawn) | 78% (inactive) | 80%
28 | O=c1[nH]c(Cc2ccccc2)nc2c1oc1ccccc12 | 78% (inactive) | 79%
29 | CC12CCCCN1CCCc1c2[nH]c2ccccc12 (stereo not drawn) | 104% (inactive) | 100%
30 | COc1ccc2c(c1OC)C(=O)OC2C1c2c(cc3c(c2OC)OCO3)CCN1C (stereo not drawn) | 138% (active) | 128%
31 | Nc1ccc(N)c(C(=O)O)c1 | 77% (inactive) | 82%
32 | COc1ccc2c3c([nH]c2c1)C1(NCC3)C(=O)Nc2ccccc21 (stereo not drawn) | 85% (inactive) | 81%
33 | CCC(C(=O)Nc1ccc2c(c1)OCCO2)c1ccccc1 (stereo not drawn) | 78% (inactive) | 76%
34 | CC(=O)Nc1cc(O)cc(O)c1 | 83% (inactive) | 93%
35 | O=C(O)c1ccc(N2C(=O)/C(=C\c3ccccc3)N=C2c2ccccc2)cc1 | 78% (inactive) | 78%
36 | Cc1ccc(/C=N/Nc2nc(C(C)(C)C)cs2)o1 | 135% (active) | 153%
37 | COc1ccccc1/C=C/CN1CCN(Cc2ccc(F)cc2)C(CCO)C1 (stereo not drawn) | 77% (inactive) | 77%
38 | O=C(COc1ccccc1)N1CCN(c2ccccc2)CC1 | 88% (inactive) | 85%
39 | CC(=O)Nc1ccc(S(=O)(=O)c2ccc(N)cc2)cc1 | 97% (inactive) | 95%
40 | O=C(NC(Nc1ccccn1)C(Cl)(Cl)Cl)c1ccccc1 (stereo not drawn) | 84% (inactive) | 85%
41 | COC(=O)c1ccccc1NC(=O)c1ccc(COc2ccc3c(c2)CCC3)cc1 | 84% (inactive) | 83%
42 | CCOC(=O)/C=C1\NC(C)(C)Cc2cc(OC)c(OC)cc21 | 86% (inactive) | 89%
43 | O=C1C(=O)c2ccccc2C(O)=C1c1ccccc1F | 70% (inactive) | 75%
44 | O=C(N/N=C\c1cc([N+](=O)[O-])ccc1N1CCOCC1)c1ccccn1 | 79% (inactive) | 75%
